Reference: PubChem BioAssay (NCATS)
Where “and” joins values, the source holds several entries; their conditions need not be identical. Equal entries are not always repeated. Results filed as inconclusive are left out. Calls of active or inactive are those of the source. Unless noted, calls follow the shape of the dose curve; as a rule, active = well fitted curve in the direction sought with a large enough effect; inconclusive = small, poorly fitted or top-dose-only effect, or another doubt; inactive = no such curve, though single readings can be large; an effect the other way counts as inactive or inconclusive.

Assays:
[1] = target: Estrogen receptor (Homo sapiens) (UniProt P03372); assay: qHTS assay for small molecule antagonists of estrogen receptor alpha signaling (AID 588513; active = well fitted curve in the direction sought with a large enough effect in the signal ratio, with a control signal flat, not every such curve was filed as active; the % refers to the signal ratio; also: % is scaled to controls: 0 for no effect and ±100 for the full control effect)
Sequence of Estrogen receptor (Homo sapiens) (P03372 whole entry, looked up): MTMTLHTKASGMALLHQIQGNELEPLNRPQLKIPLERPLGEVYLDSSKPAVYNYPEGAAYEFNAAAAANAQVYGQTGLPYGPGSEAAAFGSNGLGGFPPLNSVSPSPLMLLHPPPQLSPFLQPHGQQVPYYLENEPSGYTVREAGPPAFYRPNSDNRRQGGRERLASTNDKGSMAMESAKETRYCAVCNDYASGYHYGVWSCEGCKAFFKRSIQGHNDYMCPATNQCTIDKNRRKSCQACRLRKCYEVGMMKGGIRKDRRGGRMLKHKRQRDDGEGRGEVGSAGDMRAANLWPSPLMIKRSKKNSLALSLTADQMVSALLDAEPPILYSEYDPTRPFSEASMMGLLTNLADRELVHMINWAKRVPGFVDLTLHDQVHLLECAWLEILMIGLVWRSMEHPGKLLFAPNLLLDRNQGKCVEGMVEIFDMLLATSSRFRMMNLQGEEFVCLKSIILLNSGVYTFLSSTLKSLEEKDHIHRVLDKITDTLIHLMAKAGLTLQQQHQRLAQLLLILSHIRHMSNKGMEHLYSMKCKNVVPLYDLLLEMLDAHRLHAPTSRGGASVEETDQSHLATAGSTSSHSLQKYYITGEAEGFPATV
Method in brief: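 Antagonist-mode qHTS in ER-alpha-UAS-bla HEK 293 cells: compound titration, 0.5nM estradiol for 18 h, CCF4 fluorescence, Hill-derived IC50.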

[2] = target: Estrogen receptor (Homo sapiens) (UniProt P03372); assay: qHTS assay for small molecule agonists of estrogen receptor alpha signaling (AID 588514; calls by dose curve;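 also: 0% = vehicle only and 100% = reference agonist; nearly all actives have a fitted effect of over 70% in size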)
Method in brief: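 Read-out: CCF4 fluorescence from a beta-lactamase reporter in ER-alpha-UAS-bla HEK 293 cells after 18 hrs of compound exposure at 37 C. Normalized to 20 nM 17-beta-estradiol (100%) and DMSO (0%).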

[3] = target: Glucocorticoid receptor (Homo sapiens) (UniProt P04150); assay: qHTS assay for small molecule agonists of glucocorticoid receptor signaling (AID 588532; active = well fitted curve in the direction sought with a large enough effect in the signal ratio, with a control signal flat; the % refers to the signal ratio;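 also: 100% = dexamethasone at 0.1 µM and 0% = DMSO only wells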); settings: HeLa MMTV-bla, beta-lactamase ratio, agonist, 18 h; activation: stronger effect = higher value, percent of dexamethasone control, DMSO zero
Sequence of Glucocorticoid receptor (Homo sapiens) (P04150 whole entry, looked up): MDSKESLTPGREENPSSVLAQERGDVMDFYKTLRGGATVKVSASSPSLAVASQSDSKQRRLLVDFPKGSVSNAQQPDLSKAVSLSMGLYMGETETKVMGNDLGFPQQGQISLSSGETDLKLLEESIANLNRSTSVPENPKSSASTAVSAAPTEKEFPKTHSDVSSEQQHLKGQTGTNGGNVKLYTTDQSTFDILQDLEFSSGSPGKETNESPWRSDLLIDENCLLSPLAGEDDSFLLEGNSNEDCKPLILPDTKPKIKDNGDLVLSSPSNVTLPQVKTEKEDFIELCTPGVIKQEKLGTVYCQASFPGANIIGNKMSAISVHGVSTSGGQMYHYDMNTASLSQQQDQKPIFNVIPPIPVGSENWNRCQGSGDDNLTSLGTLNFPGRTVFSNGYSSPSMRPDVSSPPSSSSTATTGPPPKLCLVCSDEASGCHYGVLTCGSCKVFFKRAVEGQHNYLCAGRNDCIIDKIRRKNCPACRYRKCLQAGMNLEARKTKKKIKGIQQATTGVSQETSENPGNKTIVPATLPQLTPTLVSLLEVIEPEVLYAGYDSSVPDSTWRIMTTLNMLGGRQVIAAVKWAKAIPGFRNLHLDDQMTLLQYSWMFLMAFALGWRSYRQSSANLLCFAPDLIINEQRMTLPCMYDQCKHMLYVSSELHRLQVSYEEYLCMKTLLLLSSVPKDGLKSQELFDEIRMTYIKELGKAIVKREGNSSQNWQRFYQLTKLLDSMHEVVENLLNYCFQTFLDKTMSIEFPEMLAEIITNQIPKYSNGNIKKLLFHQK
Method in brief: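 Quantitative HTS using CellSensor MMTV-bla HeLa cells in charcoal/dextran-treated serum; compounds tested up to 92 uM. After 18 h at 37 C, CCF4 dye reported reporter induction.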

[4] = target: Peroxisome proliferator-activated receptor delta (Homo sapiens) (UniProt Q03181); assay: qHTS assay for small molecule agonists of peroxisome proliferator-activated receptor delta signaling (AID 588534; calls by dose curve;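 also: 0% = DMSO basal wells and 100% = positive control agonist at 10 µM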)
Sequence of Peroxisome proliferator-activated receptor delta (Homo sapiens) (Q03181 whole entry, looked up): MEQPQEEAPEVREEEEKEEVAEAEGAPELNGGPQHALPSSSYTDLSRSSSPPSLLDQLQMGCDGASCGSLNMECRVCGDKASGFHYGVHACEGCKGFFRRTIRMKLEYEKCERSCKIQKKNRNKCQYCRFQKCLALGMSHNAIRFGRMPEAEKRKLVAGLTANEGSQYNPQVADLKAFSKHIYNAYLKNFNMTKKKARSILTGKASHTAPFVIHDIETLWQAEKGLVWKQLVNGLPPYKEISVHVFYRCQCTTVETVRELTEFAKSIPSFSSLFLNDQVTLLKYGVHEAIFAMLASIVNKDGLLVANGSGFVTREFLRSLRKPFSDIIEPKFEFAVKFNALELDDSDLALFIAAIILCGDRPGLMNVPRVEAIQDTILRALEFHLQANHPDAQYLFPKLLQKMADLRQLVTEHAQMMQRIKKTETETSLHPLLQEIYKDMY
Method in brief: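 Titration series tested in agonist mode on beta-lactamase reporter cells; 18 hrs at 37 C after a 5 hr pre-incubation. Readout: CCF4 fluorescence, 2 hrs RT. Hill equation gives EC50 and maximal response.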

[5] = qHTS assay for small molecule antagonists of retinoid X receptor alpha signaling (AID 588546; active = well fitted inhibition curve with a large enough effect in the signal ratio, with a control signal flat, not every such curve was filed as active; the % refers to the signal ratio;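 also: cells stimulated with 9-cis-retinoic acid as agonist; % is scaled to controls: 0 for no effect and ±100 for the full control effect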); settings: HEK293T RXRa-UAS-bla, beta-lactamase ratio, antagonist mode; measured here: W530 green channel, cytotoxicity proxy
Method in brief: (§1)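 Beta-lactamase reporter inhibition, read as CCF4 fluorescence ratio (ex 405, em 460/530 nm) after 2 h at RT. HEK293T UAS-bla cells, 2500/well, were stimulated with 9-cis-RA at 500 or 100 nM final alongside test compound for 18 h at 37 C.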

[6] = target: Retinoic acid receptor RXR-alpha (Homo sapiens) (UniProt P19793); assay: as above; settings: HEK293T RXRa-UAS-bla, beta-lactamase ratio, antagonist mode
Sequence of Retinoic acid receptor RXR-alpha (Homo sapiens) (P19793 whole entry, looked up): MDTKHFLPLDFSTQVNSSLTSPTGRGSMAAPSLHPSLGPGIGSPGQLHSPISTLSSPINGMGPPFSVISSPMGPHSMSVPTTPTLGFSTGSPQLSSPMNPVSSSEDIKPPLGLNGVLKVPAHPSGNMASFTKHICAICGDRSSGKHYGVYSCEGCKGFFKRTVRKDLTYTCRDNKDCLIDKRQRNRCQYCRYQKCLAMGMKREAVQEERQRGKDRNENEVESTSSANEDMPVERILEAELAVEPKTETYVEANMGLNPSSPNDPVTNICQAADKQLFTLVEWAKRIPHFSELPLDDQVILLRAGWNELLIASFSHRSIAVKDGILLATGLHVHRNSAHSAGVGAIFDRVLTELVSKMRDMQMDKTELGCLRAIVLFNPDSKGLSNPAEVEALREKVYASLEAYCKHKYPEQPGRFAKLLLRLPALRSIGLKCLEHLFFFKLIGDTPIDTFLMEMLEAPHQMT
Method in brief: as §1

[7] = qHTS assay for small molecule activators of the p53 signaling pathway (AID 651743; active = well fitted activation curve with a large enough effect in the signal ratio, not every such curve was filed as active; the % refers to the signal ratio; also: series mostly up to about 92 µM; % of control where 0% means no effect); settings: HCT-116 p53RE-bla, beta-lactamase FRET ratio, 16 h; activation: stronger effect = higher value
Method in brief: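 A beta-lactamase reporter under p53 response element control, stably carried by HCT-116 cells, reported pathway activation. Test compounds were applied for 16 hours at 37 C, and fluorescence was measured 2 hours after adding the B/G FRET substrate.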

[8] = qHTS assay for environmental chemicals that activate the Aryl hydrocarbon Receptor (AhR) signaling pathway (AID 651777); settings: 1A2-DRE human hepatoma cells, luciferase, 24 h; activation: stronger effect = higher value; also: % of control where 0% means no effect; nearly all actives have a fitted effect of over 15% in size
Method in brief: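 Reporter gene assay: hepatoma cells with DRE/CYP1A2-luciferase, 24 hr compound incubation at 37 C, 5% CO2, luminescence after One-Glo (30 min, RT).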

[9] = qHTS assay for small molecule agonists of the antioxidant response element (ARE) signaling pathway measured by Nrf2-dependant transcriptional activity (AID 720636; active = well fitted curve in the direction sought with a large enough effect in the repeat runs; an effect the other way counts as inactive or inconclusive;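 also: HepG2 cells with an ARE-driven luciferase reporter; % of control where 0% means no effect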)
Method in brief: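 Nrf2-dependent transcription is measured in ARE-luc HepG2 cells: compound is applied for 16 hr at 37 C after a 6 hr attachment period, and luciferase activity is quantified by luminescence using ONE-Glo.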

[10] = qHTS assay for small molecule agonists of the antioxidant response element (ARE) signaling pathway measured by Nrf2-dependant transcriptional activity - cell viability counter screen (AID 720653; active = well fitted curve in the direction sought with a large enough effect in the repeat runs; an effect the other way counts as inactive or inconclusive; also: % is scaled to controls: 0 for no effect and ±100 for the full control effect); settings: ARE-bla HepG2 viability, CellTiter-Glo ATP luminescence, 16 h; max response: stronger effect = lower value
Method in brief: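 Cytotoxicity counter screen: intracellular ATP quantified by CellTiter-Glo luminescence in the same ARE-bla HepG2 plates, after 16 h compound exposure and a 2 h beta-lactamase substrate step.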

[11] = qHTS assay for cell viability of HEK293 cells (AID 743288); settings: ATP luminescence (CellTiter-Glo), 18 h; max response: stronger effect = lower value; also: % is scaled to controls: 0 for no effect and ±100 for the full control effect; nearly all actives have a fitted effect of over 50% in size
Method in brief: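 HEK293, 18 h, 37 C, ATP luminescence. Cells at 2,000/well were allowed at least 5 h to settle before dosing; CellTiter-Glo developed 30 min at RT.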

[12] = qHTS assay for cell viability of the p53RE-bla HCT-116 cell line (AID 743292); also: % is scaled to controls: 0 for no effect and ±100 for the full control effect; nearly all actives have a fitted effect of over 55% in size
Method in brief: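 ATP-based luminescence, 16 h compound exposure at 37 C, p53RE-bla HCT-116 cells at 4,000/well.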

[13] = target: Nuclear receptor subfamily 1 group I member 2 (Rattus norvegicus) (UniProt Q9R1A7); assay: qHTS assay for small molecule activators of the rat pregnane X receptor (rPXR) signaling pathway (AID 651751; call rule not given here; also: 0% is about no effect); settings: rPXR reporter cells, luciferase (One-Glo), 24 h
Sequence of Nuclear receptor subfamily 1 group I member 2 (Rattus norvegicus) (Q9R1A7 whole entry, looked up): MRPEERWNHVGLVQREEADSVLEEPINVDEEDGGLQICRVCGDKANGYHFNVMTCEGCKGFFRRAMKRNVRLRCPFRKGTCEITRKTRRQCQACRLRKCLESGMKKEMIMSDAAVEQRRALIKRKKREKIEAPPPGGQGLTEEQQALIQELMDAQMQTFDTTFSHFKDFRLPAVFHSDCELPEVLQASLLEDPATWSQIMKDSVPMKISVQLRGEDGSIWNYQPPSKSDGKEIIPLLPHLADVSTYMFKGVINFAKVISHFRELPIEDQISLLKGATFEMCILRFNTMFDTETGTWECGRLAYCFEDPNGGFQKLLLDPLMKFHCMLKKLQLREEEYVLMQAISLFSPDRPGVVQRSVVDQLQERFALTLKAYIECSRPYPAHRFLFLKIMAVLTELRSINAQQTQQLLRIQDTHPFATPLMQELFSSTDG

[14] = target: Vitamin D3 receptor (Homo sapiens) (UniProt P11473); assay: qHTS assay for small molecule antagonists of vitamin D receptor signaling (AID 588541; calls by dose curve;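 also: receptor activated by calcitriol during compound treatment; series mostly up to about 77 µM; % is scaled to controls: 0 for no effect and ±100 for the full control effect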)
Sequence of Vitamin D3 receptor (Homo sapiens) (P11473 whole entry, looked up): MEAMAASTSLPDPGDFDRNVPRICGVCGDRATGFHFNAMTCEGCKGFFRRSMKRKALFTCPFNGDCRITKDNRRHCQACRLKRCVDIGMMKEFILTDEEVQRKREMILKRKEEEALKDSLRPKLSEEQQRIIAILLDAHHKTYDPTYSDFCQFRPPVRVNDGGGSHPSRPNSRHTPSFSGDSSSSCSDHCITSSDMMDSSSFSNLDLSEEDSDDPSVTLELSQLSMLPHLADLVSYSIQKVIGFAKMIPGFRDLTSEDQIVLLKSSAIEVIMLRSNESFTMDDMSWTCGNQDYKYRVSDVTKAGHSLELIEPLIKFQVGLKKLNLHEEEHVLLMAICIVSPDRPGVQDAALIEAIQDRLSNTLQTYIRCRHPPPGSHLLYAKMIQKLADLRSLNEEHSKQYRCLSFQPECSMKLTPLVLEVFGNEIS
Method in brief: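 Antagonist-mode beta-lactamase reporter assay: HEK293T VDR-UAS-bla cells were exposed to titrated compound alongside 1-alpha,25-dihydroxyvitamin D3 at 3 nM final for 16 h. Values were normalized to the 50 nM agonist control and DMSO basal, with IC50 and efficacy from Hill equation fits.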

[15] = qHTS assay for small molecule agonists of retinoid X receptor alpha signaling (AID 588544; calls by dose curve; also: potency is read from the fitted curve at half-maximal effect;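 as to activation: 0% = DMSO basal wells and 100% = reference agonist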); settings: HEK293T RXRa-UAS-bla, beta-lactamase reporter, 18 h; 530 nm emission
[16] = target: Retinoic acid receptor RXR-alpha (Homo sapiens) (UniProt P19793); assay: as above
[17] = target: Thyroid hormone receptor beta (Homo sapiens) (UniProt P10828); assay: qHTS assay for small molecule agonists of thyroid hormone receptor beta signaling (AID 588545; calls by dose curve;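 also: 0% = DMSO only and 100% = 10 nM T3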)
Sequence of Thyroid hormone receptor beta (Homo sapiens) (P10828 whole entry, looked up): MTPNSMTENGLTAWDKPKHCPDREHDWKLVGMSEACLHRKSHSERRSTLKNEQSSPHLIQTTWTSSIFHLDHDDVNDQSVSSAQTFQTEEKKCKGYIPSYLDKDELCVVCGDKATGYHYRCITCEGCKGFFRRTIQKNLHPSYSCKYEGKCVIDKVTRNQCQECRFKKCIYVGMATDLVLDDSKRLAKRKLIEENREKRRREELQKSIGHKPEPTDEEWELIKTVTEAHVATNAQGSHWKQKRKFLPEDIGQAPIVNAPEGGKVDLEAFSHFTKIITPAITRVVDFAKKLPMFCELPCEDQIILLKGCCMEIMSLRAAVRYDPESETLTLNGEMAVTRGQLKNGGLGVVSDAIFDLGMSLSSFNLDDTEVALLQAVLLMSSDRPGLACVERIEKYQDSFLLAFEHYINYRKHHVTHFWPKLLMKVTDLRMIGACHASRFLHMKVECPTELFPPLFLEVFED
Method in brief: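 TR-UAS-bla GripTite HEK 293 cells (2500/well, medium with 2% charcoal/dextran FBS) were treated in agonist mode for 18 h at 37 C, titrated. Beta-lactamase was read by CCF4 ratio after 2 h; normalized to 10 nM T3 (100%) and DMSO, Hill-fitted for EC50 and efficacy.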

[18] = target: Thyroid hormone receptor beta (Homo sapiens) (UniProt P10828); assay: qHTS assay for small molecule antagonists of thyroid hormone receptor beta signaling (AID 588547; active = well fitted inhibition curve with a large enough effect in the signal ratio, with a control signal flat, not every such curve was filed as active; the % refers to the signal ratio); settings: TR-UAS-bla HEK293, beta-lactamase ratio, antagonist mode, 18 h
Method in brief: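 Inhibition of T3-driven (0.4nM final) beta-lactamase reporter activity was measured over 0.59 nM to 92 uM compound after 18 h at 37 C. The cells were GripTite HEK293 TR-UAS-bla in charcoal/dextran-stripped serum, with CCF4 ratio read-out and IC50 from Hill fits.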

[19] = target: Peroxisome proliferator-activated receptor alpha (Homo sapiens) (UniProt Q07869); assay: qHTS assay for small molecule agonists of the peroxisome proliferator-activated receptor alpha (PPARalpha) signaling pathway (AID 651778); settings: PathHunter PPARalpha complementation, chemiluminescence, 6 h; max response: stronger effect = higher value; also: % of control where 0% means no effect
Sequence of Peroxisome proliferator-activated receptor alpha (Homo sapiens) (Q07869 whole entry, looked up): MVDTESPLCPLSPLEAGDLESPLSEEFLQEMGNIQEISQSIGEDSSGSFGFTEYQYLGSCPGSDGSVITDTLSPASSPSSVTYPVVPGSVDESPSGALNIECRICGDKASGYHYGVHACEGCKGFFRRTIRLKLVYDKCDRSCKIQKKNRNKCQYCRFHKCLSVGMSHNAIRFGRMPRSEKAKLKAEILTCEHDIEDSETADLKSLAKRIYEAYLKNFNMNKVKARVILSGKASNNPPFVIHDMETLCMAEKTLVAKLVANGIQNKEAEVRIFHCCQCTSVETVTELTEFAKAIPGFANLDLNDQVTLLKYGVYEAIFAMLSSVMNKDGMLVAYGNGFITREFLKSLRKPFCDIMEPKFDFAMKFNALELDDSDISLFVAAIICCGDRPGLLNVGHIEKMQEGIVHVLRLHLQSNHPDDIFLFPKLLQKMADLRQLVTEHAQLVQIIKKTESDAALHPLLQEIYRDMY
Method in brief: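 Chemiluminescence from complemented enzyme reported PPARalpha activation in cells after 6 hr of compound treatment at 37 C. The detection reagent was incubated for 60 min at room temperature, and compounds were scored as agonists.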

Compound	Potency [1]	Potency [2]	activation [3]	outcome [4]	max response [5]	max response [6]	activation [7]	activation [8]	Potency [9]	max response [10]	max response [11]	Potency [12]	max response [13]	Potency [14]	max response [15]	Potency [16]	Potency [17]	activity change % (negative = inhibition) [18]	max response [19]
NS(=O)(=O)C(F)(F)C(F)(F)C(F)(F)C(F)(F)C(F)(F)C(F)(F)C(F)(F)C(F)(F)F	inactive	inactive	-2.51% (inactive)	inactive	-4.16%	-55.1% (inactive)	13.9% (inactive)	4% (inactive)	inactive	-2.62% (inactive)	-13.7% (inactive)	inactive	-9.61% (inactive)						
CCOP(=O)(OCC)SCCSCC	inactive	inactive			-5.85%	3.44% (inactive)		1.43% (inactive)		12.9% (inactive)	-2.44% (inactive)	inactive	3.51% (inactive)	inactive	-10.7%	44.7 µM (active)	inactive	-4.38% (inactive)	-1.58% (inactive)
O=C(O)c1nc(Cl)ccc1Cl	inactive	inactive	-4.22% (inactive) and 6.64% (inactive)		-5.13% and -14.7%	-18.6% (inactive) and -6.7% (inactive)	3.37% (inactive)	0.739% (inactive) and -2.14% (inactive)	inactive	-0.246% (inactive) and 14% (inactive)	-0.844% (inactive) and 6.6% (inactive)	inactive	3.48% (inactive) and 10.3% (inactive)		15.6% and -18.9%	inactive	inactive	-7.12% (inactive)	-1.62% (inactive) and -4.61% (inactive)
